Measured values from PubChem BioAssay.
Results with a measured potency or affinity are listed apart. Inconclusive results are not listed. Calls of active or inactive are those of the source. Unless noted, the rule behind the calls is not given here.

Experiments:
[1] = RMG-1 ovarian cancer cell viability loss – cherry-pick, dose response (AID 687029;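 active = signal drop whose fitted half-maximal concentration is at most twice the top valid dose, in every test run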;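 note: cells exposed to compound for 96 hours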)
[2] = IOSE-T80 viability loss, PAX8-independent line – cell-based, cherry-pick, selectivity assay for PAX8 inhibitor project, dose response (AID 687032;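 active = fitted half-maximal concentration for viability loss no higher than twice the top valid dose, in every repeat run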;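 note: cells exposed to compound for 96 h before reading; 0% = neutral control wells and -100% = 2 µM mitoxantrone kill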)
[3] = CMV-driven luciferase expression suppression in HEK293 – cell-based, luminescence, dry powder, counter-screen for Pax8 inhibitor project, dose response (AID 743020;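 active = signal-lowering compounds whose fitted half-maximal concentration is at or below twice the top tested dose in every run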;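 note: HEK293 cells stably expressing the CMV luciferase reporter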)
[4] = general cell-killing toxicity readout – plate reader, dry powder samples, cytotoxicity control for PAX8 inhibitor project, dose response (AID 743021)
[5] = IGROV1 cell killing – plate reader, dry powder samples, PAX8 inhibitor project, dose response (AID 743043);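 note: more negative means fewer viable cells or more cytotoxicity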
[6] = OVCAR-3 cell viability loss – plate reader, dry powder samples, PAX8 inhibitor project, dose response (AID 743044); details: max activity: at 35 µM, stronger effect = lower value unless noted
[7] = toxicity toward immortalized ovarian surface epithelium – cell-based, plate reader, dry powder samples, cytotoxicity control for PAX8 inhibitor project, dose response (AID 743045);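 note: 0% = neutral control median and -100% = positive control median; more negative values mean more cell killing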
[8] = A2780 cell killing – plate reader, dry powder samples, cytotoxicity control, dose response (AID 743046);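 note: 0% = neutral control wells and -100% = cytotoxic reference compound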
[9] = OVCAR8 cell viability loss – plate reader, dry powder samples, PAX8 project, dose response (AID 743197)

Measured: max activity

CN1c2ccc(C#Cc3cccnc3)cc2[C@@H]2[C@@H](CCN2C(=O)Cc2cccnc2)[C@@H]1CO
inactive: [1] | [2] | [3] | [4] | [5] | [6] 17.5% [at 16 µM, stronger effect = lower value] | [7] | [8] | [9]

CC(C)CC#Cc1ccc2c(c1)O[C@H](CN(C)S(=O)(=O)c1ccc(F)cc1)[C@H](C)CN([C@@H](C)CO)S2(=O)=O
inactive: [1] | [2] | [3] | [4] | [5] | [6] -39.6% | [7] | [8] | [9]

C[C@H](CO)N1C[C@H](C)[C@H](CN(C)C(=O)NC2CCCCC2)Oc2cc(C#Cc3ccc(F)cc3)ccc2S1(=O)=O
inactive: [1] | [2] | [3] | [4] | [5] | [6] -20.7% | [7] | [8] | [9]

C[C@@H]1CCCCO[C@H](CN(C)Cc2ccc(C(F)(F)F)cc2)[C@H](C)CN([C@H](C)CO)C(=O)c2cc(NS(=O)(=O)c3ccc(F)cc3)ccc2O1
inactive: [1] | [2] | [3] | [4] | [5] | [6] -10.2% | [7] | [8] | [9]

CC(C)CC#Cc1ccc2c(c1)O[C@@H](CN(C)Cc1ccncc1)[C@H](C)CN([C@@H](C)CO)S2(=O)=O
inactive: [1] | [2] | [3] | [4] | [5] | [6] 11.2% [at 4.2 µM, stronger effect = lower value] | [7] | [8] | [9]

C[C@@H]1CN([C@@H](C)CO)C(=O)c2cc(NC(=O)Nc3ccc4c(c3)OCO4)ccc2O[C@@H]1CN(C)C(=O)Nc1ccc(C(F)(F)F)cc1
inactive: [1] | [2] | [3] | [4] | [5] | [6] 51.3% [at 0.26 µM, stronger effect = lower value] | [7] | [8] | [9]

O=C(Nc1ccc(C(F)(F)F)cc1)N1C[C@@H]2N[C@H](C1)C2c1ccc(-c2ccccc2)cc1 (stereo partly specified)
inactive: [1] | [2] | [3] | [4] | [5] | [6] 13.9% [at 0.26 µM, stronger effect = lower value] | [7] | [8] | [9]

O=C(C[C@@H]1CC[C@@H]2[C@H](COC[C@H](O)CN2S(=O)(=O)c2cccc(Cl)c2)O1)Nc1ccc(-c2ccccc2)cc1
inactive: [1] | [2] | [3] | [4] | [5] | [6] -18.5% | [7] | [8] | [9]

C[C@@H]1CCCCO[C@H](CN(C)Cc2ccccc2)[C@H](C)CN([C@H](C)CO)C(=O)c2cc(NC(=O)Nc3ccc(C(F)(F)F)cc3)ccc2O1
inactive: [1] | [2] | [3] | [4] | [5] | [6] -9.62% | [7] | [8] | [9]

C[C@@H]1CCCCO[C@H](CN(C)Cc2ccc(C(F)(F)F)cc2)[C@@H](C)CN([C@@H](C)CO)C(=O)c2cc(NS(=O)(=O)c3cccs3)ccc2O1
inactive: [1] | [2] | [3] | [4] | [5] | [6] -7.27% [at 0.5 µM, stronger effect = lower value] | [7] | [8] | [9]

COc1ccc(S(=O)(=O)N2CCCCN3[C@H](C2)[C@@H](c2ccc(C#CC(C)C)cc2)[C@@H]3CO)cc1
inactive: [1] | [2] | [3] | [4] | [5] | [6] 10.6% [at 8 µM, stronger effect = lower value] | [7] | [8] | [9]

C[C@@H]1CCCCO[C@H](CN(C)Cc2ccc(C(F)(F)F)cc2)[C@H](C)CN([C@H](C)CO)C(=O)c2cc(NC(=O)Nc3ccc(F)cc3)ccc2O1
inactive: [1] | [2] | [3] | [4] | [5] | [6] 10.2% [at 1 µM, stronger effect = lower value] | [7] | [8] | [9]

C[C@@H]1CCCCO[C@H](CN(C)C(=O)C2CCCCC2)[C@@H](C)CN([C@@H](C)CO)C(=O)c2cc(NC(=O)Nc3ccccc3)ccc2O1
inactive: [1] | [2] | [3] | [4] | [5] | [6] 37.9% [at 1 µM, stronger effect = lower value] | [7] | [8] | [9]

C[C@H]1CCCCO[C@@H](CN(C)C)[C@@H](C)CN([C@@H](C)CO)C(=O)c2cc(NC(=O)Nc3ccc(C(F)(F)F)cc3)ccc2O1
inactive: [1] | [2] | [3] | [4] | [5] | [6] -16.2% [at 8 µM, stronger effect = lower value] | [7] | [8] | [9]

C[C@H](CO)N1C[C@H](C)[C@@H](CN(C)Cc2ccc(C(F)(F)F)cc2)Oc2ccc(NS(=O)(=O)c3ccc(F)cc3)cc2CC1=O
inactive: [1] | [2] | [3] | [4] | [5] | [6] 24.7% [at 16 µM, stronger effect = lower value] | [7] | [8] | [9]

Cc1ccc(S(=O)(=O)N(C)C[C@H]2Oc3c(NC(=O)Nc4ccc(F)cc4)cccc3C(=O)N([C@@H](C)CO)C[C@H]2C)cc1
inactive: [1] | [2] | [3] | [4] | [5] | [6] -10.2% | [7] | [8] | [9]

COc1ccc(S(=O)(=O)Nc2ccc3c(c2)C(=O)N([C@@H](C)CO)C[C@H](C)[C@H](CN(C)Cc2ccc(C(F)(F)F)cc2)OCCCC[C@@H](C)O3)cc1
inactive: [1] | [2] | [3] | [4] | [5] | [6] 26.1% | [7] | [8] | [9]

C[C@@H]1CCCCO[C@@H](CN(C)C(=O)C2CCCCC2)[C@H](C)CN([C@H](C)CO)C(=O)c2cc(NC(=O)Nc3ccc(F)cc3)ccc2O1
inactive: [1] | [2] | [3] | [4] | [5] | [6] -21.5% | [7] | [8] | [9]

C[C@@H]1CN([C@@H](C)CO)C(=O)Cc2cc(N(C)C)ccc2O[C@H]1CN(C)Cc1ccc(Oc2ccccc2)cc1
inactive: [1] | [2] | [3] | [4] | [5] | [6] -11.3% [at 4.2 µM, stronger effect = lower value] | [7] | [8] | [9]

C[C@@H]1CN([C@@H](C)CO)C(=O)Cc2cc(NC(=O)Nc3ccc(F)cc3)ccc2O[C@H]1CN(C)Cc1ccc(Cl)c(Cl)c1
inactive: [1] | [2] | [3] | [4] | [5] | [6] 11.5% [at 4.2 µM, stronger effect = lower value] | [7] | [8] | [9]

C[C@@H]1CCCCO[C@@H](CN(C)S(=O)(=O)c2ccc(Cl)cc2)[C@H](C)CN([C@@H](C)CO)C(=O)c2cc(NS(=O)(=O)c3ccc(Cl)cc3)ccc2O1
inactive: [1] | [2] | [3] | [4] | [5] | [6] -34.3% [at 16 µM, stronger effect = lower value] | [7] | [8] | [9]

O=C(c1ccc(F)cc1)N1C[C@@H]2N[C@H](C1)C2c1ccc(-c2ccc(F)cc2)cc1 (stereo partly specified)
inactive: [1] | [2] | [3] | [4] | [5] | [6] -17.2% [at 4.2 µM, stronger effect = lower value] | [7] | [8] | [9]

C[C@H]1CCCCO[C@@H](CN(C)Cc2ccc(C(F)(F)F)cc2)[C@@H](C)CN([C@@H](C)CO)C(=O)c2cc(NS(=O)(=O)c3cccs3)ccc2O1
inactive: [1] | [2] | [3] | [4] | [5] | [6] -8.06% [at 4.2 µM, stronger effect = lower value] | [7] | [8] | [9]

C[C@@H]1CCCCO[C@@H](CN(C)Cc2ccccc2)[C@@H](C)CN([C@H](C)CO)C(=O)c2cc(NC(=O)Nc3ccc(C(F)(F)F)cc3)ccc2O1
inactive: [1] | [2] | [3] | [4] | [5] | [6] -13.2% | [7] | [8] | [9]

Cc1ccc(S(=O)(=O)Nc2ccc3c(c2)C(=O)N([C@@H](C)CO)C[C@@H](C)[C@@H](CN(C)Cc2ccc(C(F)(F)F)cc2)OCCCC[C@@H](C)O3)cc1
inactive: [1] | [2] | [3] | [4] | [5] | [6] -26.4% [at 8 µM, stronger effect = lower value] | [7] | [8] | [9]

C[C@H](CO)N1C[C@H](C)[C@H](CN(C)C(=O)NC2CCCCC2)Oc2cc(C#Cc3cccc(F)c3)ccc2S1(=O)=O
inactive: [1] | [2] | [3] | [4] | [5] | [6] 16.5% [at 0.5 µM, stronger effect = lower value] | [7] | [8] | [9]

Cc1ccc(S(=O)(=O)Nc2ccc3c(c2)C(=O)N([C@@H](C)CO)C[C@@H](C)[C@@H](CN(C)Cc2ccc(Cl)c(Cl)c2)OCCCC[C@@H](C)O3)cc1
inactive: [1] | [2] | [3] | [4] | [5] | [6] -8.95% | [7] | [8] | [9]

COc1ccccc1-c1ccc2c(c1)[C@H]1[C@H](CCN1S(=O)(=O)c1ccccc1F)[C@H](CO)N2
inactive: [1] | [2] | [3] | [4] | [5] | [6] -17.4% | [7] | [8] | [9]

Cc1ccc(S(=O)(=O)N(C)C[C@H]2Oc3ccc(NC(=O)Cc4ccccc4)cc3C(=O)N([C@H](C)CO)C[C@@H]2C)cc1
inactive: [1] | [2] | [3] | [4] | [5] | [6] 7.17% [at 8 µM, stronger effect = lower value] | [7] | [8] | [9]
